From ChEMBL document CHEMBL3988442, “University of Dundee, Small-Polar-MMV Screening Library” (2021)
For part of these data: Entries with a potency or affinity are not part of this list.

Experiments:
Parameters in all cases: scale not given: direction of the effect not stated beside the values
[1] = molecular target: Protein translocase subunit SecA (Escherichia coli (strain K12)) (UniProt P10408); test: Assay to Identify E. coli SecA ATPase Inhibitors; type: functional; settings: 30 µM
[2] = molecular target: T1, Ubiquitin-activating enzyme e1, putative (Leishmania donovani (strain BPK282A1)) (UniProt E9BSI1); test: Leishmania donovani Ubiquitin Activating Enzyme (LdE1); type: functional; settings: 30 µM
T1 sequence (whole entry): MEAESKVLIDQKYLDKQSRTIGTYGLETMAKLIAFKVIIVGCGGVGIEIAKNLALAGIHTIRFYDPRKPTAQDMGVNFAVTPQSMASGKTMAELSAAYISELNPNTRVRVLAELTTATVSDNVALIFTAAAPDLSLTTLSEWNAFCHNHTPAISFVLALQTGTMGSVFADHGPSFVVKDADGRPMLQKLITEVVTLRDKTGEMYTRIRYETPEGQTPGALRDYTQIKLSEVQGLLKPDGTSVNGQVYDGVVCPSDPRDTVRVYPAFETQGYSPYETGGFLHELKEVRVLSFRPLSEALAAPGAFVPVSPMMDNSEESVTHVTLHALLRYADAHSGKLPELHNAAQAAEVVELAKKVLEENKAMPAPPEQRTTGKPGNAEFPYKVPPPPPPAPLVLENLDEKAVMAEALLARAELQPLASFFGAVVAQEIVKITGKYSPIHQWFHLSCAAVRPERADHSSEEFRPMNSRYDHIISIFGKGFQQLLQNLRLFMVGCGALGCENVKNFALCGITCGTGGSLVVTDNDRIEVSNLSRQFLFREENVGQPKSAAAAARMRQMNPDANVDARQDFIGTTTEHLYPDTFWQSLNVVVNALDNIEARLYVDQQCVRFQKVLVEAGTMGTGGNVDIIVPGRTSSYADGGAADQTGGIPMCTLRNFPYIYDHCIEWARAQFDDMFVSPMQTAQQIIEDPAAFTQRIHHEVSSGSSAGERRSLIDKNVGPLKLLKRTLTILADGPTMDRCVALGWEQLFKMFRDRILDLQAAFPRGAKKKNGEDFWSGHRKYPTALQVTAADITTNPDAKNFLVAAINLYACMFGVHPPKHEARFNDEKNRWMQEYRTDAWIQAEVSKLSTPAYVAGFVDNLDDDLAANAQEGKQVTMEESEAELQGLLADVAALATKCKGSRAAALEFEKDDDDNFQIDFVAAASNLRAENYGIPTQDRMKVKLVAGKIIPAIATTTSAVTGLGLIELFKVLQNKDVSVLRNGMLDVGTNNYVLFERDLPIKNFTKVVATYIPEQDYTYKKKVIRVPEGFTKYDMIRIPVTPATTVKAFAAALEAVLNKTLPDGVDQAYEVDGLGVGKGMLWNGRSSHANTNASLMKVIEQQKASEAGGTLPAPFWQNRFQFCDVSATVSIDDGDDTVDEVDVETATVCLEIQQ

[3] = molecular target: AMP-activated protein kinase, AMPK (Homo sapiens) (UniProt P54646+O43741+P54619+Q9UGJ0+Q9Y478+Q13131+Q9UGI9); test: AMP-dependent Kinase enzyme assay. An in vitro enzyme assay that detects ADP turnover that is directly proportional to AMPK activity. This uses naive AMPK that is activated during the assay with MK-8722; type: functional; settings: 30 µM
[4] = molecular target: Sialic acid-binding Ig-like lectin 9 (Homo sapiens) (UniProt Q9Y336); test: Hs-Siglec9 ALPHAscreen SOP 20170721; settings: 10 µM
Trypanosoma cruzi = test: Trypanosoma cruzi phosphomannomutase and mannose-1-phosphate guanylyltransferase assay; type: functional; settings: 10 µM
[5] = molecular target: T2, Arginase-2, mitochondrial (Homo sapiens) (UniProt P78540); test: in vitro enzyme assay to detect the production of urea directly proportional to the activity of Arginase II; type: functional; settings: 33.3 µM; further: in the data most compounds retested in dose-response had high values
T2 sequence (whole entry): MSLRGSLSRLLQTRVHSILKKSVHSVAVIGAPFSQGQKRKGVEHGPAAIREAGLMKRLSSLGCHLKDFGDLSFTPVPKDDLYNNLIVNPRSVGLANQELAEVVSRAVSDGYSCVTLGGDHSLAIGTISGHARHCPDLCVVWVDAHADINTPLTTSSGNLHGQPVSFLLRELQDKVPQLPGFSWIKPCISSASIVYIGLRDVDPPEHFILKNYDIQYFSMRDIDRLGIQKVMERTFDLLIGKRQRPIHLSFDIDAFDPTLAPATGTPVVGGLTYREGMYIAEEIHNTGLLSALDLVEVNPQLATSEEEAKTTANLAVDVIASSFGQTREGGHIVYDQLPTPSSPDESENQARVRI

[6] = molecular target: T3, Proteasome subunit beta (Trypanosoma cruzi) (UniProt O96673); test: Trypanosoma cruzi proteasome chymotrypsin-like activity (TcProtChymo) assay.; further: in the data most compounds retested in dose-response had high values; type: functional; settings: 9.37 µM
T3 sequence (whole entry): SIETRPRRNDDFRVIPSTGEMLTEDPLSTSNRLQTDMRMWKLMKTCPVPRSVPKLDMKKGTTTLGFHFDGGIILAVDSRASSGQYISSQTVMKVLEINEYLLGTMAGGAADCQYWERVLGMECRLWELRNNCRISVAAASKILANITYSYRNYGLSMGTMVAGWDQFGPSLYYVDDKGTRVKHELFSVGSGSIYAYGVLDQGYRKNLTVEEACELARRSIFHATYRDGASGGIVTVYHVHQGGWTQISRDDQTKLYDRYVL

Homo sapiens = organism: Homo sapiens; test: To identify inhibition of the IFN signalling (Jak-Stat) pathway via expression of an eGFP reporter gene under the control of an IFN-stimulated response element (ISRE) containing MxA promoter.; type: functional; settings: 30 µM
[7] = molecular target: T4, Tyrosyl-tRNA synthetase, putative (Trypanosoma cruzi (strain CL Brener)) (UniProt Q4DSP6); test: Trypanosoma cruzi tyrosyl tRNA synthetase (TcYRS) _High Tyrosine SOP; type: functional; settings: 30 µM; further: in the data most compounds retested in dose-response had high values
T4 sequence (whole entry): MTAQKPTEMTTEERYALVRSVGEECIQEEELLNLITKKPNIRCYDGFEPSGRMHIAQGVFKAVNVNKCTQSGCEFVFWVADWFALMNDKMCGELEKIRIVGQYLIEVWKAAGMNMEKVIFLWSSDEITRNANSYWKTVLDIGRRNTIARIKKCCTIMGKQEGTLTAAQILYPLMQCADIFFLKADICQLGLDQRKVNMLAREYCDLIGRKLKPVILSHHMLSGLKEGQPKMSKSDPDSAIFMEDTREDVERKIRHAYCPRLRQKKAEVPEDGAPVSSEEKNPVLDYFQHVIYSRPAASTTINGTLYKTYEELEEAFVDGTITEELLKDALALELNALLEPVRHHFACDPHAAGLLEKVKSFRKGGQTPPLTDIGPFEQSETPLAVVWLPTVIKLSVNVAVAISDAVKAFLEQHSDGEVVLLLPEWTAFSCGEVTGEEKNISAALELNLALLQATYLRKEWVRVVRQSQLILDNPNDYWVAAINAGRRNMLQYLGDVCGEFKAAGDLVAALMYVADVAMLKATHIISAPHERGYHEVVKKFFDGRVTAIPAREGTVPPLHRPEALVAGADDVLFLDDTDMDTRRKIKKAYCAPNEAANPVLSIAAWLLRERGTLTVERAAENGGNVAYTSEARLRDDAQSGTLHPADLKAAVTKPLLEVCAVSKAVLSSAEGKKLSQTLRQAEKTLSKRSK

[8] = molecular target: T4, Tyrosyl-tRNA synthetase, putative (Trypanosoma cruzi (strain CL Brener)); test: Trypanosoma cruzi tyrosyl tRNA synthetase (TcYRS) SOP; type: functional; settings: 30 µM
[9] = molecular target: Chromo domain-containing protein 1 (Saccharomyces cerevisiae (strain ATCC 204508 / S288c) (Baker's yeast)) (UniProt P32657); test: ScCHD-1 Enzyme Inhibition Assay; type: functional; settings: 30 µM; further: in the data most compounds retested in dose-response had high values
Chain of Chromo domain-containing protein 1 (Saccharomyces cerevisiae (strain ATCC 204508 / S288c) (Baker's yeast)) (P32657 whole entry, the tested form may be a part): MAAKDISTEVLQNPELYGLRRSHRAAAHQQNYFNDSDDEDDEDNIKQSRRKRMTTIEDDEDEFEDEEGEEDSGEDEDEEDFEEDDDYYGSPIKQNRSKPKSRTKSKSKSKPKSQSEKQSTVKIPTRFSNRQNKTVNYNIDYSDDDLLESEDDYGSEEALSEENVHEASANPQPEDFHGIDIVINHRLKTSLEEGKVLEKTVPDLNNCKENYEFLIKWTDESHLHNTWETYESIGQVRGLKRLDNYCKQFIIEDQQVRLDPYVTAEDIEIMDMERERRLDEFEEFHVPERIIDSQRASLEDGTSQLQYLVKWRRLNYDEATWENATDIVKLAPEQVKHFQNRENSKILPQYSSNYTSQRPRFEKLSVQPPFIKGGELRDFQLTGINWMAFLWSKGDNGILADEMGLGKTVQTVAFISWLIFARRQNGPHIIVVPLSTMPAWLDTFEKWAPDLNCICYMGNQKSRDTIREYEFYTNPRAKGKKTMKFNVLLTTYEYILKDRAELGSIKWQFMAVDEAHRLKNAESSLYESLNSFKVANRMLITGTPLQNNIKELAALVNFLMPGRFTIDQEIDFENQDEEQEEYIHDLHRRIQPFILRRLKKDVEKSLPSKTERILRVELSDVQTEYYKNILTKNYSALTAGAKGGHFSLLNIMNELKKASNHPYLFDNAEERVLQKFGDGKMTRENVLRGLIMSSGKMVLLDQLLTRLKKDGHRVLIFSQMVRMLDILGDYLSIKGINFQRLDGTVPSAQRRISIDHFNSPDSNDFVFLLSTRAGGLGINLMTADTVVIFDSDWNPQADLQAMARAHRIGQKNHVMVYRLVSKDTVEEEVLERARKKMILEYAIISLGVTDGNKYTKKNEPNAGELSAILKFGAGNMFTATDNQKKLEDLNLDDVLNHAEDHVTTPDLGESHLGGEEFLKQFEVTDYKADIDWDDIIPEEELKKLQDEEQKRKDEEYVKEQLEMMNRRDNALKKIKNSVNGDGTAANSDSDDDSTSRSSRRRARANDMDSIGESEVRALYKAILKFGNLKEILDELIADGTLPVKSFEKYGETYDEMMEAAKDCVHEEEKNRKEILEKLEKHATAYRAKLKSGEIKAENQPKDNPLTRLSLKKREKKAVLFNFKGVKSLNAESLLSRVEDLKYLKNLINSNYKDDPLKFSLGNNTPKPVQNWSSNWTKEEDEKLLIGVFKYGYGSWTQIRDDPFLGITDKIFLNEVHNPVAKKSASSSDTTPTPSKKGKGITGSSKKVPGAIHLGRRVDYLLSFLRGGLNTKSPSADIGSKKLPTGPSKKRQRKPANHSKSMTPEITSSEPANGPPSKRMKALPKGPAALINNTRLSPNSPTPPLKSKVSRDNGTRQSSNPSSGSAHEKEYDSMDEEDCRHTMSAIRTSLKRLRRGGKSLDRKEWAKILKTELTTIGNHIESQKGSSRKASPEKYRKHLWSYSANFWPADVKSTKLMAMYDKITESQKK

Chain of Protein translocase subunit SecA (Escherichia coli (strain K12)) (P10408 whole entry): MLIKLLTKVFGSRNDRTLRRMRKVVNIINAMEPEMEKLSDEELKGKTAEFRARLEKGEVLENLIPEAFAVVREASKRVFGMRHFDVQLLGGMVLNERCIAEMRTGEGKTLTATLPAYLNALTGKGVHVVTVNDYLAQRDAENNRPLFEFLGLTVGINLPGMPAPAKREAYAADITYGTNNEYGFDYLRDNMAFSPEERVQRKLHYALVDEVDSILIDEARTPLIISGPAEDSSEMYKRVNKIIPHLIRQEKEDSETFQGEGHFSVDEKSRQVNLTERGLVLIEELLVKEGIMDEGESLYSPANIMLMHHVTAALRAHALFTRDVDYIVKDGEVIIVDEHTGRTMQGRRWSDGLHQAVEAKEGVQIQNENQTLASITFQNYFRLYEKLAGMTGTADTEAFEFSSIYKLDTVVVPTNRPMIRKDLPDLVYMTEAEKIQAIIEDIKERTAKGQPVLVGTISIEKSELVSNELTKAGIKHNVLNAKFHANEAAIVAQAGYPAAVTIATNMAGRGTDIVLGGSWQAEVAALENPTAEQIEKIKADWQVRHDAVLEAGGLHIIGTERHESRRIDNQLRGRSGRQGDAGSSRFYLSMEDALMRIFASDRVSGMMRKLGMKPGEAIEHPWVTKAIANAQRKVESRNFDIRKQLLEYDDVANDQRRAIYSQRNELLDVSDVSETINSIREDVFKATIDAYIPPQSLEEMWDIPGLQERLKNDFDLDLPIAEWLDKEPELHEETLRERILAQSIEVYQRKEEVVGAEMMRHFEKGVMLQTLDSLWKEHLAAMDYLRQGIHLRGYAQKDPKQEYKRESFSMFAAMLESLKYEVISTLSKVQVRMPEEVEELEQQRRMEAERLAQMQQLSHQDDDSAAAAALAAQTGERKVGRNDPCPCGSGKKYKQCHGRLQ
Chain of Sialic acid-binding Ig-like lectin 9 (Homo sapiens) (Q9Y336 whole entry): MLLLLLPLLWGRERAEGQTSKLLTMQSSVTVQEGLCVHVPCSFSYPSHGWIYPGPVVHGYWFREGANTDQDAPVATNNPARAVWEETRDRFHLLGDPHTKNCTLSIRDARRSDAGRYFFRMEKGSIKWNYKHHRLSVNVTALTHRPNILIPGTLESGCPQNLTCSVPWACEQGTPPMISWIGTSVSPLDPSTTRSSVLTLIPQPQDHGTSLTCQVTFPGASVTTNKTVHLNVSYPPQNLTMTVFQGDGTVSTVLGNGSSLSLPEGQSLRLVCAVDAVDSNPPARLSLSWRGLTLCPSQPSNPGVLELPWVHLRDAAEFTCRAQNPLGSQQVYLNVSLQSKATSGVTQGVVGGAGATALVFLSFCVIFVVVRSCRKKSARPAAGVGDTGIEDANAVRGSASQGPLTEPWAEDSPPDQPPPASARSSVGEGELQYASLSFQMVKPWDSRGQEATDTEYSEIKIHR

SMILES	Percent Effect [1]	Percent Effect [2]	Percent Effect [3]	Percent Effect [4]	Percent Effect (Trypanosoma cruzi)	Percent Effect [5]	Percent Effect [6]	Percent Effect (Homo sapiens)	Percent Effect [7]	Percent Effect [8]	Percent Effect [9]
O=C(O)c1cc(S(=O)(=O)Nc2cc(F)ccc2F)cc2c1OCCO2	-3.9%	-2.63%	4.03%	6.95%	-6.44%	3.6%	4.65%	3.03%	0.493%	1.24%	-3.53%
O=C(C[C@@H]1COC[C@H]2CN(Cc3ccncc3)C[C@@H]12)N1CCOCC1	-1.31%	12%	-1.49%	2.73%	-6.88%	-17.4%	10.5%	-2.62%	0%	2.56%	-5.74%
COc1ccc(-c2nc(CN3CCCC3Cn3cccn3)no2)cc1 (stereo unspecified)	-6.58%	7.79%	-5.32%	11.9%	8.99%	-6.41%	9.12%	12.7%	5.83%	21.9%	-11.9%
CN(Cc1cnn(C)c1)C(=O)Cn1c(CS(C)(=O)=O)nc2ccccc21	-1.5%	10.5%	3.77%	-0.257%	-3.6%	-8.28%	11.2%	9.18%	5.32%	10.4%	-3.69%
CC(=O)N1CCCN(Cc2csc(-c3ncccn3)n2)CC1	-0.976%	13.2%	-3.37%	-1%	-3.02%	3.55%	20.4%	12%	6.38%	18.2%	-3.23%
Cc1ccccc1OCCC(=O)OC(C)C(=O)Nc1sccc1C(N)=O (stereo unspecified)	-2.66%	-2.7%	6.19%	-3.07%	-9.09%	-10.2%	8.33%	44.8%	-15.1%	-16.1%	15.1%
Cc1cc(C(=O)N2CCc3ncc(CN4CCOCC4)n3CC2)no1	-4.01%	0%	1.62%	0.585%	0.0978%	-15.6%	-3.51%	-3.46%	-3.24%	-5.13%	8.28%
CC(C)C(C)NC(=O)Nc1ccc(CS(C)(=O)=O)cc1 (stereo unspecified)	-5.9%	5.26%	7.91%	3.79%	4.77%	-14.2%	15.6%	12.9%	-5.32%	10.4%	-1.16%
COc1cccc(C(=O)N2CCCC(c3cc(C)[nH]n3)C2)c1OC (stereo unspecified)	-3.02%	10.8%	-3.74%	-1.79%	8.4%	-2.81%	11.7%	17.4%	4.43%	16.1%	-5.21%
Cc1nc(C)n(CC2CCCN2CC(=O)NCCc2ccccc2)n1 (stereo unspecified)	0.351%	0%	2.9%	4.24%	1.37%	1.36%	12.4%	-18.8%	1.07%	2.5%	-5.02%
CCc1ccc(C(=O)N2CCCC(c3noc(CC)n3)C2)o1 (stereo unspecified)	-0.983%	2.6%	7.44%	4.61%	3.04%	0.21%	4.12%	3.88%	0.952%	7.06%	-10.5%
CSc1ccc(-c2nc(CN3CCC(NC(C)=O)C3)c(C)o2)cc1 (stereo unspecified)	-6.31%	-5.41%	0.887%	-0.709%	-4.25%	-3.33%	2.93%	18.4%	4.76%	7.32%	-1.88%
Cc1nc(C)n(CC2CCCN(CCOc3cccc(C#N)c3)C2)n1 (stereo unspecified)	1.74%	21.6%	7.7%	4.91%	-8.4%	24.9%	11.2%	17.4%	0.493%	-1.24%	-4.16%
Cc1nc(C)n(CC2CCCN(c3ncnc4c3CCC4)C2)n1 (stereo unspecified)	-4.39%	0%	0.226%	-3.72%	-4.25%	-2.81%	-2.88%	64.3%	-2.46%	-8.64%	4.82%
O=C(C1CC=CC1)N1C[C@@H]2[C@@H](C1)OCC(=O)N2Cc1cccnc1	-2.28%	-2.6%	12.1%	3.67%	0.888%	-3.23%	0.87%	15%	2.12%	6.41%	-4.72%
CC(C)Cc1cc(NC(=O)c2ccc[nH]2)n(C)n1	-5.53%	5.2%	3.29%	6.59%	-5.24%	-5.34%	-0.169%	0.305%	5.83%	14.6%	-7.26%
Cn1nc(CNC(=O)c2nc3ccccc3s2)c2c1CCOC2	-1.59%	0%	8.14%	0.56%	5.03%	-0.645%	4.18%	24.8%	1.06%	6.41%	-5.4%
Cc1nn(-c2ccccc2)c2c1C(c1ccc(C(=O)O)cc1)CC(=O)N2 (stereo unspecified)	-4.78%	10.7%	-3.15%	13.8%	6.33%	2.6%	7.85%	11.5%	3.83%	6.17%	-14.9%
CNc1oc(-c2ccc(OC)c(S(=O)(=O)N3CCCCC3)c2)nc1C#N	-1.33%	1.33%	15.5%	7.55%	-5.7%	-6.51%	9.98%	-4.26%	5.29%	2.56%	-9.36%
Cc1cc(C)n(C2CN(CC(=O)NCC(C)(C)N3CCOCC3)C2)n1	-1.83%	8.86%	2.81%	2.3%	-1.13%	-0.645%	8.92%	20.1%	5.21%	15.2%	-7.96%
Cn1ccc(C(=O)N2CCN(c3ncccn3)CC2)cc1=O	-7.23%	5.41%	33.6%	9.56%	-3.49%	-2%	6.13%	4.12%	3.45%	11.1%	-2.92%
